Rango dissoc inh = inhibitors of RanGTP-induced Rango-importin beta complex dissociation | O95149+P62826 | Biochemical FRET Rango-importin beta, RanGTP-induced dissociation | Potency, µM (top dose mostly 46.1 µM), without a hit: at the highest dose activity change, negative = inhibition | actives 0.071% (n = 340,000); calls by dose curve; note: potency is the fitted concentration of half-maximal effect; % of control where 0% means no effect; nearly all actives have a fitted effect of over 45% in size
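Recombinant Rango FRET biosensor (EYFP–snurportin 1 IBB–cerulean CFP10) at 0.1 uM premixed with 0.25 uM importin beta in PBS, 1 mM DTT, 0.02% Tween-20, 0.1% BSA. Compound added 5 min; RanGTP-RCC1 (0.6 uM Ran, 2 mM GTP, 0.2 uM RCC1) then triggers release, read at 45 min.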
VDR inhibitor = inhibitors of human vitamin D receptor | P11473 | VDR-SRC2-3 peptide fluorescence polarization, 2 h | Potency, µM, inactives show max response, negative = inhibition, most hits filed as inhibitors | actives 0.93% (n = 400,000); note: potency is the fitted concentration of half-maximal effect; % is set by controls: 0 for no effect and ±100 for the full control effect
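Two reagent solutions held at 4 deg C in the dark were dispensed, compounds pinned at 23 nl, and the mixture incubated 2 h at room temperature. Read-out: fluorescence polarization of VDR–SRC2-3 peptide binding.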
PI5P4Ka inh = inhibitors of human PI5P4K alpha. P48426. PI5P4Kalpha enzyme, ADP-Glo luminescence, 60 min; active compounds read low. max response, %. actives 1.2% (n = 330,000). AID 652105; active = max response of -50% or lower; inconclusive = between -30% and -50%; inactive = -30% or higher; note: value at the top dose of about 77 µM; % is set by controls: 0 for no effect and ±100 for the full control effect
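Reactions run in 0.038 M HEPES pH 7.4, 0.28 mM EGTA, 0.1% CHAPS and 5% DMSO, with PI5P4Kalpha, substrate, compound and 5 microM ATP final, one hour at room temperature. Readout is ADP-Glo luminescence.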
Rango-impB inh = inhibitors of Rango-importin beta complex formation. actives 0.031% (n = 340,000). Potency, µM (series often up to 92.2 µM), for the others: at the top dose inhibition of complex formation. Rango CFP/YFP FRET sensor + importin beta, 45 min; calls by dose curve;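 note: potency is the fitted concentration of half-maximal effect; 0% = DMSO wells and 100% = buffer wells lacking importin beta; nearly all actives have a fitted effect of over 15% in size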
Target sequence (Q14974 whole entry, looked up): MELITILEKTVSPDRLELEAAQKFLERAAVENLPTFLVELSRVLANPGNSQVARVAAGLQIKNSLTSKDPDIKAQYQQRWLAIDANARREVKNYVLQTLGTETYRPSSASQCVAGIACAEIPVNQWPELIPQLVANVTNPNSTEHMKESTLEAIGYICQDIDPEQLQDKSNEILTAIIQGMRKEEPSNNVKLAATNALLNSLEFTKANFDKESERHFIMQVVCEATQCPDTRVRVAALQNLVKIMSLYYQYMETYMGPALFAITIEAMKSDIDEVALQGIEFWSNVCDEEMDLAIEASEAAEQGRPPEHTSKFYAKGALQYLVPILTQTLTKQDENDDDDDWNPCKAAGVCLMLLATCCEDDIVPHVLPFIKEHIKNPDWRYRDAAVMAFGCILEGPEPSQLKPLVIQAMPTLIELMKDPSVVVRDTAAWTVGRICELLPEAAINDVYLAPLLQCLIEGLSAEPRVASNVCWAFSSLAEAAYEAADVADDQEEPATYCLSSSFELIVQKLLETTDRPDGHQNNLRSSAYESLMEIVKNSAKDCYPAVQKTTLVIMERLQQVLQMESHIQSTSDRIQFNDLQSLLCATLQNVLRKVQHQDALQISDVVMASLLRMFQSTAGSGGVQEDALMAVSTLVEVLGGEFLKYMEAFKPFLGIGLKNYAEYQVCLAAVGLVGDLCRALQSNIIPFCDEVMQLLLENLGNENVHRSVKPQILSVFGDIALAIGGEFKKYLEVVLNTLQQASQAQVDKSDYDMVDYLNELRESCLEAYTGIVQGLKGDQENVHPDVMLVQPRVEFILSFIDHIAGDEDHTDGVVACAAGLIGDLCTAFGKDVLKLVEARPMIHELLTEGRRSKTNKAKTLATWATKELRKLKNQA
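FRET biosensor Rango (snurportin 1 IBB between N-terminal EYFP and C-terminal Cerulean), 50 nM in PBS/1 mM DTT/0.02% Tween-20/0.1% BSA, preincubated 5 min RT with compound; 0.125 microM importin beta added, 45 min RT, CFP/YFP FRET ratio read.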
GCN5L2 inh = inhibitors of human GCN5L2 histone acetyltransferase; GCN5L2 HAT assay, ThioGlo1 CoA-SH fluorescence; Potency, µM (series often up to 58.9 µM), for inactives: at the top dose activity change, negative = inhibition, actives largely listed as inhibitors; actives 0.21% (n = 390,000); note: potency is the fitted concentration of half-maximal effect; % is set by controls: 0 for no effect and ±100 for the full control effect
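qHTS, 1536-well. 20nM enzyme, pH 7.5 HEPES/EDTA/Tween-20 buffer; 15 min compound preinc., RT. Start: 75uM H3(1-25), 70uM AcCoA, 50uM ThioGlo1. Read Ex340/Em540 at t=0 (autofluorescence flag) and t=20 min.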
PLK1 PBD block = PLK1 (human) polo-box domain binding inhibition | Plk1 PBD binding of FITC phosphopeptide, fluorescence polarization | Potency, µM, inactives show max response, negative = inhibition, usual class: inhibitors | actives 2.8% (n = 360,000); note: potency is the fitted concentration of half-maximal effect; series mostly up to about 57 µM; % is set by controls: 0 for no effect and ±100 for the full control effect; nearly all actives have a fitted effect of over 65% in size
Active calls of the source: *; ! = repeats disagree. Hits are enriched below; roughly 3.6% of the tested compounds scored in any of these assays. Unless noted, calls come from the whole dose curve; as a rule, active = well fitted curve in the direction sought with a large enough effect; inconclusive = small, poorly fitted or top-dose-only effect, or another doubt; inactive = no such curve, though single readings can be large; an effect the other way counts as inactive or inconclusive.

Results for CC(=O)C1=C(C)NC(SCC(N)=O)=C(C#N)C1c1cccs1 (stereo not drawn) ?
Rango dissoc inh: -10.4%; VDR inhibitor: 0.1%; Rango-impB inh: inconclusive; PLK1 PBD block: -4.6%

What do the screens show for `FC(F)(F)c1ccccc1-c1cncnc1NCCN1CCOCC1`?
VDR inhibitor: 44.7µM*; GCN5L2 inh: -8.2%

How did CCOC(=O)CNC(=O)O[C@@H]1C(=O)c2cc(Br)ccc2O[C@H]1c1ccc2c(c1)OCO2 do in these assays?
VDR inhibitor: -2.0%

What do the screens show for `CC(=O)c1ccc2c(c1)c(C#N)c1ccccc1[n+]2[O-]`?
Rango dissoc inh: inconclusive; VDR inhibitor: -13.5%; PI5P4Ka inh: 0.3; Rango-impB inh: inconclusive; GCN5L2 inh: 1.8%; PLK1 PBD block: 2.38µM*

How did CCN(C(=O)Cn1cnc2onc(-c3ccc(F)cc3)c2c1=O)c1cc(C)ccc1C do in these assays?
VDR inhibitor: 9.4%; GCN5L2 inh: 3.2%

What do the screens show for `Clc1ccccc1OCc1nc(-c2ccncc2)no1`?
Rango dissoc inh: 3.4%; VDR inhibitor: -6.0%; PI5P4Ka inh: -28.1; Rango-impB inh: -3.3%; GCN5L2 inh: -3.6%; PLK1 PBD block: 6.7µM*

Results for COC(=O)c1cc(NC(=O)c2ccc(OC)cc2)c(=O)oc1C ?
Rango dissoc inh: 9.5%; VDR inhibitor: 1.7%; PI5P4Ka inh: 10.1; Rango-impB inh: inconclusive; GCN5L2 inh: 3.2%; PLK1 PBD block: inconclusive

Results for CC1=C(C(=O)OCc2ccccc2)C(c2ccc(Cl)cc2)NC(=O)N1CCCCCC(=O)O (stereo not drawn) ?
Rango dissoc inh: inconclusive; VDR inhibitor: -11.8%; PI5P4Ka inh: -10.1; Rango-impB inh: 0.8%; GCN5L2 inh: -7.4%; PLK1 PBD block: -18.7%

Results for CC(=O)c1cccc(NC(=O)CN2C(=O)CC(c3ccc(C)cc3C)=Nc3ccccc32)c1 ?
VDR inhibitor: 10.6%; GCN5L2 inh: 1.3%

How did O=C1C=CC(=O)N1c1ccccc1N1C(=O)C=CC1=O do in these assays?
Rango dissoc inh: 2.4%; VDR inhibitor: 3.16µM*; PI5P4Ka inh: -88.9*; Rango-impB inh: 1.7%; PLK1 PBD block: 1.5µM*

Results for COC(=O)COc1cccc(NC(=O)c2cc(OC)cc(OC)c2)c1 ?
Rango dissoc inh: 0.4%; VDR inhibitor: -11.6%; PI5P4Ka inh: -6.8; Rango-impB inh: -1.8%; GCN5L2 inh: 0.9%; PLK1 PBD block: -2.0%

How did O=C(O)COc1ccc(C(=O)c2cccs2)c(Cl)c1Cl do in these assays?
VDR inhibitor: -18.3%; GCN5L2 inh: -5.5%

What do the screens show for `CCC(C)(C)c1ccc(CC(C)CN2C[C@@H](C)O[C@@H](C)C2)cc1` (stereo partly drawn)?
VDR inhibitor: -6.6%; GCN5L2 inh: 7.3%

How did COc1ccc(C(=O)N(O)c2ccccc2)cc1 do in these assays?
VDR inhibitor: -1.8%

Results for Cc1cc(SCC(=O)N(CC(C)C)c2c(N)n(CC(C)C)c(=O)[nH]c2=O)nc2ccccc12 ?
Rango dissoc inh: 8.6%; VDR inhibitor: inconclusive; PI5P4Ka inh: -13.9; Rango-impB inh: -1.0%; GCN5L2 inh: -11.0%; PLK1 PBD block: 13.4µM*

How did O=C(O)CSc1nnnn1C1CCCCC1 do in these assays?
Rango dissoc inh: inconclusive; VDR inhibitor: 70.8µM*; PI5P4Ka inh: inconclusive; Rango-impB inh: -2.6%; GCN5L2 inh: -11.9%; PLK1 PBD block: 15µM*

Results for O=C(c1ccc2c(c1)OCO2)N1CCN(c2ccccn2)CC1 ?
Rango dissoc inh: 2.6%; VDR inhibitor: inconclusive; PI5P4Ka inh: -9.0; Rango-impB inh: 1.5%; GCN5L2 inh: -0.2%; PLK1 PBD block: 21.2µM*

Assay outcomes from PubChem.
